# According to the supplement of paper PMC9402605:
# ± gives the standard deviation of the averaged measurements.
# Tested on: Caenorhabditis elegans N2
# Assay: egg-laying rate relative to DMSO control (M9 buffer background) (fraction of control); higher = more egg-laying
# Conditions: 60 µM, 1 h
# Method: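 About 20 young-adult wild-type C. elegans (N2) per well in 96-well plates were exposed to 60 uM compound for 1 h at room temperature, either in M9 buffer (to find stimulators) or in 12.3 mM serotonin + 7.7 mM nicotine (NS, to find inhibitors). Eggs per worm per hour were counted by automated imaging and normalised to the mean of proximal DMSO control wells. Values average the primary screen and two retests of the worm-active (wactive) Egl modulators.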
row,SMILES,egg-laying rate
1,CCOc1ccc(/C=C/[N+](=O)[O-])cc1 [wact-385],0.274 ± 0.14
